Test results published in PubChem BioAssay (NCATS).
Records with an inconclusive call do not appear. Entries that show only a call come without a potency. The source made the active and inactive calls. The call rests on the fitted dose curve; in most records, active means well fitted curve in the direction sought with a large enough effect; inconclusive means small, poorly fitted or top-dose-only effect, or another doubt; inactive means no such curve, though single readings can be large; an effect the other way counts as inactive or inconclusive.

How the values were obtained:
[1] = qHTS of pediatric cancer cell lines to identify multiple opportunities for drug repurposing: Primary screen for U-2 OS cells (AID 1347096); further: nearly all actives have a fitted effect of over 50% in size; further: potency means the concentration at half of the fitted maximal effect
Procedure, shortened: (§1)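 Cells (500-1,000/well) rested 5 h, then received compounds for 48 h; metabolically active cells were measured by CellTiter-Glo luminescence. Final concentrations spanned up to 46 µM (MIPE, 11-point) or 0.59 nM-46 µM (NPC, 8-point) in primary screens, 11-point in follow-ups.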

[2] = qHTS of pediatric cancer cell lines to identify multiple opportunities for drug repurposing: Primary screen for Saos-2 cells (AID 1347097); further: nearly all actives have a fitted effect of over 40% in size; further: potency means the concentration at half of the fitted maximal effect
Procedure, shortened: (§2)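 ATP-based luminescence (CellTiter-Glo) quantifies viability after a 48-hour exposure. Compounds are dosed across 8 or 11 final concentrations; DMSO and 2.3 µM bortezomib serve as controls.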

[3] = qHTS of pediatric cancer cell lines to identify multiple opportunities for drug repurposing: Primary screen for SK-N-SH cells (AID 1347098); further: nearly all actives have a fitted effect of over 65% in size; further: potency means the concentration at half of the fitted maximal effect
Procedure, shortened: as §1

[4] = qHTS of pediatric cancer cell lines to identify multiple opportunities for drug repurposing: Primary screen for NB1643 cells (AID 1347099); further: nearly all actives have a fitted effect of over 50% in size; further: potency means the concentration at half of the fitted maximal effect
Procedure, shortened: as §2

[5] = qHTS of pediatric cancer cell lines to identify multiple opportunities for drug repurposing: Primary screen for LAN-5 cells (AID 1347100); further: potency means the concentration at half of the fitted maximal effect
Procedure, shortened: as §1

[6] = qHTS of pediatric cancer cell lines to identify multiple opportunities for drug repurposing: Primary screen for BT-12 cells (AID 1347101); further: nearly all actives have a fitted effect of over 25% in size; further: potency means the concentration at half of the fitted maximal effect
Procedure, shortened: as §1

[7] = qHTS of pediatric cancer cell lines to identify multiple opportunities for drug repurposing: Primary screen for Rh18 cells (AID 1347102); further: nearly all actives have a fitted effect of over 65% in size; further: potency means the concentration at half of the fitted maximal effect
Procedure, shortened: as §1

[8] = qHTS of pediatric cancer cell lines to identify multiple opportunities for drug repurposing: Primary screen for OHS-50 cells (AID 1347103); further: nearly all actives have a fitted effect of over 40% in size; further: potency means the concentration at half of the fitted maximal effect
Procedure, shortened: as §1

[9] = qHTS of pediatric cancer cell lines to identify multiple opportunities for drug repurposing: Primary screen for RD cells (AID 1347104); further: nearly all actives have a fitted effect of over 55% in size; further: potency means the concentration at half of the fitted maximal effect
Procedure, shortened: as §2

[10] = qHTS of pediatric cancer cell lines to identify multiple opportunities for drug repurposing: Primary screen for MG 63 (6-TG R) cells (AID 1347105); further: nearly all actives have a fitted effect of over 50% in size; further: potency means the concentration at half of the fitted maximal effect
Procedure, shortened: as §2

[11] = qHTS of pediatric cancer cell lines to identify multiple opportunities for drug repurposing: Primary screen for control Hh wild type fibroblast cells (AID 1347106);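 further: series mostly up to about 46 µM; a drop in luminescence marks cytotoxicity and a rise apparent proliferation; nearly all actives have a fitted effect of over 55% in size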
Procedure, shortened: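 Viability after 48 h compound treatment at 37C, 500-1,000 cells/well, read as ATP luminescence with CellTiter-Glo. Primary screens used 11-point (MIPE, 0.78 nM-46 µM) or 8-point (NPC, 0.59 nM-46 µM) final concentrations; follow-up screens used 11-point dilutions.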

[12] = qHTS of pediatric cancer cell lines to identify multiple opportunities for drug repurposing: Primary screen for Rh30 cells (AID 1347107); further: nearly all actives have a fitted effect of over 75% in size; further: potency means the concentration at half of the fitted maximal effect
Procedure, shortened: as §1

[13] = qHTS of pediatric cancer cell lines to identify multiple opportunities for drug repurposing: Primary screen for Rh41 cells (AID 1347108); further: nearly all actives have a fitted effect of over 70% in size; further: potency means the concentration at half of the fitted maximal effect
Procedure, shortened: as §2

[14] = qHTS of pediatric cancer cell lines to identify multiple opportunities for drug repurposing: Confirmatory screen for A673 cells (AID 1347110);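 further: potency means the concentration at half of the fitted maximal effect; cells exposed to compound for 48 h before the viability read; nearly all actives have a fitted effect of over 65% in size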
Procedure, shortened: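 qHTS titration format: primary MIPE 0.78 nM-46 µM (11 pts), NPC 0.59 nM-46 µM; confirmation 11 pts. 48 h, CTG luminescence.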

[15] = qHTS of pediatric cancer cell lines to identify multiple opportunities for drug repurposing: Confirmatory screen for DAOY cells (AID 1347114); further: potency means the concentration at half of the fitted maximal effect; nearly all actives have a fitted effect of over 65% in size
Procedure, shortened: (§3)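 Viability measured as metabolically active cells via CellTiter-Glo luminescence following 48 hours of compound exposure, 11-point dilutions in confirmatory testing. 500-1,000 cells/well plated 5 hours before dosing; controls were DMSO and 2.3 µM bortezomib.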

[16] = qHTS of pediatric cancer cell lines to identify multiple opportunities for drug repurposing: Confirmatory screen for BT-37 cells (AID 1347117); further: potency means the concentration at half of the fitted maximal effect; nearly all actives have a fitted effect of over 55% in size
Procedure, shortened: as §1

[17] = qHTS of pediatric cancer cell lines to identify multiple opportunities for drug repurposing: Confirmatory screen for TC32 cells (AID 1347118)
Procedure, shortened: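 qHTS, TC32, 48 h drug treatment, CellTiter-Glo luminescence as a proxy for metabolically active cells; primary top concentration 46 µM (MIPE 11-pt, NPC 8-pt); confirmatory 11-pt.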

[18] = qHTS of pediatric cancer cell lines to identify multiple opportunities for drug repurposing: Confirmatory screen for NB1643 cells (AID 1347109); further: potency means the concentration at half of the fitted maximal effect; nearly all actives have a fitted effect of over 45% in size
Procedure, shortened: as §1

[19] = qHTS of pediatric cancer cell lines to identify multiple opportunities for drug repurposing: Confirmatory screen for BT-12 cells (AID 1347112); further: potency means the concentration at half of the fitted maximal effect; nearly all actives have a fitted effect of over 55% in size
Procedure, shortened: as §1

[20] = qHTS of pediatric cancer cell lines to identify multiple opportunities for drug repurposing: Confirmatory screen for SJ-GBM2 cells (AID 1347116); further: potency means the concentration at half of the fitted maximal effect; nearly all actives have a fitted effect of over 60% in size
Procedure, shortened: as §3

Structure (SMILES)	Potency [1]	Potency [2]	Potency [3]	Potency [4]	Potency [5]	Potency [6]	Potency [7]	Potency [8]	Potency [9]	Potency [10]	Potency [11]	Potency [12]	Potency [13]	Potency [14]	Potency [15]	Potency [16]	Potency [17]	Potency [18]	Potency [19]	Potency [20]
CCN1CCN(C(=O)Cc2ccc(Nc3ncc(F)c(Nc4ccc(C(=O)Nc5ccccc5Cl)cc4)n3)cc2)CC1	7.43 µM (active)	4.69 µM (active)	21.5 µM (active)	5.9 µM (active)	0.469 µM (active)	19.3 µM (active)	8.33 µM (active)	4.32 µM (active)	13.2 µM (active)	9.35 µM (active)	inactive	23.5 µM (active)	18.7 µM (active)	–	–	–	–	–	–	–
CCc1c(C(=O)C(N)=O)c2c(OCC(=O)O)cccc2n1Cc1ccccc1	inactive	inactive	inactive	inactive	inactive	inactive	inactive	inactive	inactive	–	inactive	inactive	inactive	–	–	–	–	–	–	–
COC(C)(C)CCCC(C)C/C=C/C(C)=C/C(=O)OC(C)C (stereo not drawn)	inactive	inactive	inactive	inactive	inactive	inactive	inactive	inactive	inactive	inactive	inactive	–	inactive	–	–	–	–	–	–	–
Cc1cc(O)ccc1Cl	inactive	inactive	inactive	inactive	inactive	inactive	inactive	inactive	–	inactive	inactive	–	inactive	–	–	–	–	–	–	–
C=CC(=O)NCNC(=O)C=C	inactive	inactive	inactive	inactive	inactive	inactive	inactive	inactive	inactive	inactive	inactive	inactive	inactive	–	–	–	–	–	–	–
Nc1ccc(Cl)cc1	inactive	inactive	inactive	inactive	inactive	inactive	inactive	inactive	inactive	inactive	inactive	–	inactive	–	–	–	–	–	–	–
CC[N+]1(CCOC(=O)C(O)(c2ccccc2)c2ccccc2)CCCCC1	inactive	inactive	inactive	inactive	inactive	inactive	inactive	inactive	inactive	inactive	inactive	inactive	inactive	–	–	–	–	–	–	–
C1CCC(NC2CCCCC2)CC1	inactive	inactive	inactive	inactive	inactive	inactive	inactive	inactive	–	inactive	inactive	–	inactive	–	–	–	–	–	–	–
CCOC(=O)c1cncn1[C@H](C)c1ccccc1	inactive	inactive	inactive	inactive	inactive	inactive	inactive	inactive	–	inactive	inactive	–	inactive	–	–	–	–	–	–	–
C[C@H]([C@H](O)CCC(C)(C)O)[C@H]1CC[C@@]2(O)C3=CC(=O)[C@@H]4C[C@@H](O)[C@@H](O)C[C@]4(C)[C@@H]3CC[C@]12C	inactive	inactive	inactive	inactive	inactive	inactive	inactive	inactive	–	inactive	inactive	inactive	inactive	–	–	–	–	–	–	–
CC(O)CN1CCN(CC(=O)[O-])CCN(CC(=O)[O-])CCN(CC(=O)[O-])CC1.[Gd+3] (stereo not drawn)	inactive	inactive	inactive	inactive	inactive	inactive	inactive	inactive	inactive	inactive	inactive	–	inactive	–	–	–	–	–	–	–
CN[C@@H]1Cc2cccc3[nH]c(=O)n(c23)C1	inactive	inactive	inactive	inactive	inactive	inactive	inactive	–	inactive	inactive	inactive	–	–	–	–	–	–	–	–	–
CN[C@@H](C)[C@H](O)c1ccccc1	inactive	inactive	inactive	inactive	inactive	inactive	inactive	inactive	inactive	inactive	inactive	–	inactive	–	–	–	–	–	–	–
CC(=Cc1csc(C)n1)[C@@H]1C[C@H]2O[C@]2(C)CCC[C@H](C)[C@@H](O)[C@@H](C)C(=O)C(C)(C)[C@@H](O)CC(=O)O1	inactive	0.001 µM (active)	inactive	inactive	0.001 µM (active)	inactive	inactive	0.001 µM (active)	–	–	inactive	inactive	–	0.0074 µM (active)	0.0117 µM (active)	0.0052 µM (active)	0.0037 µM (active)	–	–	–
CC[C@@]1(O)C(=O)OCc2c1cc1n(c2=O)Cc2cc3ccccc3nc2-1	1.18 µM (active)	0.0469 µM (active)	0.121 µM (active)	0.0469 µM (active)	0.0093 µM (active)	0.273 µM (active)	0.296 µM (active)	0.0193 µM (active)	–	0.059 µM (active)	–	–	0.209 µM (active)	0.0465 µM (active)	4.65 µM (active)	0.0369 µM (active)	0.0185 µM (active)	0.131 µM (active)	0.827 µM (active)	0.104 µM (active)
Fc1cc(Br)ccc1CBr	inactive	inactive	inactive	inactive	inactive	inactive	inactive	inactive	inactive	inactive	inactive	inactive	inactive	–	–	–	–	–	–	–
